Source: PubChem
Algae TAG accum: inducers of triacylglycerol accumulation in Chlamydomonas reinhardtii algae; AID 1159537; calls only at 10 µM (by protocol); 44,000 tested, 0.84% active; Chlamydomonas reinhardtii TAG, Nile Red fluorescence, 72 h; call rule not given here;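 note: hits raise Nile Red signal meaning more stored TAG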
Calls only; - = inactive; + = active, no number. The entries come from a sample that favours hits as a whole.

SMILES	Algae TAG accum
O=Cc1cn(CC(=O)NCc2ccccc2)c2ccccc12	-
CC(=O)N1CCN(C2CCC(C)CC2)CC1 (configuration not stated)	-
OC(COc1ccc(Cl)cc1Cl)CN1CCc2ccccc2C1 (configuration not stated)	-
N/C(=N/OC(=O)Oc1ccccc1)c1ccncc1	-
Fc1ccc(N2CCN(Cc3ccsc3)CC2)cc1	+
O=c1c(-c2ccc(Cl)cc2)coc2cc(O)cc(O)c12	-
O=C(COc1ccc(Cl)cc1Br)NCCN1CCOCC1	-
Cc1c(C(=O)Nc2ccc(F)c(F)c2)cccc1[N+](=O)[O-]	+
CC1CCCCN1C(=O)c1ccccc1NC(=O)c1ccc(Br)cc1 (configuration not stated)	-
COc1ccc(NC(=O)CCC2CCCCC2)c([N+](=O)[O-])c1	+
CN1CCN(CCCOc2ccc(Cl)cc2C(C)(C)C)CC1	-
CC(C(=O)NCc1cccnc1)N(c1ccccc1)S(C)(=O)=O (configuration not stated)	-
Cc1cc(NC(=O)CC(C)c2ccccc2)no1 (configuration not stated)	-
CCCCN(C)C1CCN(Cc2ccccc2)CC1	-
O=C(NC1CCCCCCC1)c1ccccc1	-
Cc1ccc(OCCCN2CCCCC2)c(C)c1	-
Cc1ccc(C(=O)Nc2nc3ccc(Br)cc3s2)o1	-
CC(C)(C)c1ccc(C(=O)Nc2ccccc2Br)cc1	-
COc1ccc(CCNC(=O)c2ccc(N3CCOCC3)c([N+](=O)[O-])c2)cc1OC	-
Cc1ccc(OCCCn2ccnc2)c([N+](=O)[O-])c1	-
CCCn1c(N2CCOCC2)nc2c1c(=O)[nH]c(=O)n2C	-
Cc1ccc(Nc2nc(-c3ccccc3)cs2)cc1C	-
O=Cc1c(Sc2ccc(Cl)cc2)nc2ccccn2c1=O	-
OCCNCCOc1ccc(Cl)cc1	-
Cc1cc(N2CCOCC2)nc(NCc2ccccc2)n1	-
SMILES	Algae TAG accum
COc1ccc(S(=O)(=O)Nc2ccccc2Cl)cc1	-
CC1CN(CC(O)COCc2ccc(Cl)cc2)CC(C)O1 (configuration not stated)	-
CC1CCCN(CCCOc2ccc([N+](=O)[O-])cc2)C1 (configuration not stated)	-
c1cc2c(cc1CNC1CCCC1)OCO2	+
O=[N+]([O-])c1ccc2c(c1)S(=O)(=O)N=C2Nc1ccc(Br)cc1	-
O=C(/C(=N/O)n1cncn1)c1ccc(Cl)cc1Cl	-
Cn1cnnc1SCC(=O)Nc1ccc(Cl)cc1F	-
CN(C)C1CCS(=O)(=O)C1 (configuration not stated)	-
COc1ccc(C(=O)c2ccc([N+](=O)[O-])cc2)cc1S(=O)(=O)NC1CCCCC1	-
Cc1cc(I)ccc1S(=O)(=O)NCCCN1CCOCC1	+
CC1CCCN(C(=O)COc2ccc(Cl)cc2)C1 (configuration not stated)	+
CCOc1nc(OCC)nc(N2CCN(c3ccc(OC)cc3)CC2)n1	-
O=C(O)c1ccc(N2C(=O)CC(N3CCN(c4cccc(Cl)c4)CC3)C2=O)cc1 (configuration not stated)	-
O=S(=O)(c1ccc(F)cc1)c1ccc(F)cc1	-
O=C(NCC12CC3CC(CC(C3)C1)C2)NC1CCCCC1	-
Nc1nc(-c2cccc(Br)c2)cs1	-
COc1ccc(CN2CCN(Cc3ccc(OC)c(OC)c3)CC2)cc1	-
Cc1c(Cl)ccc(S(=O)(=O)NCCN2CCOCC2)c1Cl	-
COc1ccccc1C(CC(=O)Nc1nccs1)c1ccc2c(c1)OCO2 (configuration not stated)	-
CCCCNC(=O)c1sc2ccccc2c1Cl	-
COc1ccccc1CC(=O)N1CCN(c2ccccc2)CC1	-
Cc1ccc(S(=O)(=O)c2ccc(C)cc2)cc1	-
COc1cccc(N2CCN(C3CCCC(C)C3)CC2)c1 (configuration not stated)	+
CCN(Cc1ccccc1)C(=O)C1CCN(Cc2ccccc2F)CC1	+
COc1cc(C(=O)Nc2nc3c(s2)CCCC3)cc(OC)c1OC	+
SMILES	Algae TAG accum
Clc1cc(Br)ccc1OCCOCCN1CCOCC1	+
CCOc1cc(-c2cccs2)cc(=O)c2c(C)oc(C)c12	-
Cc1cc(C)n(CC(O)COc2ccc(C(C)C)c(C)c2)n1 (configuration not stated)	-
COc1ccc(Cl)cc1N(CC(=O)O)S(=O)(=O)c1ccc(C)c([N+](=O)[O-])c1	-
O=C(Nc1cnc2ccccc2c1)c1cccc(F)c1	-
c1ccc(CN2CCC(N3CCN(C4CCCC4)CC3)CC2)cc1	-
Cc1c(NC(=O)COc2ccc(Br)cc2)cccc1[N+](=O)[O-]	+
N#C/C(=C\c1ccc([N+](=O)[O-])cc1)c1nc(-c2ccc(F)cc2)cs1	-
O=[N+]([O-])c1ccc(CSc2nnc(-c3ccco3)n2-c2ccccc2)cc1	-
O=C(Nc1nc(-c2ccccc2)cs1)C1CC2CCC1C2 (configuration not stated)	-
CCn1cc(C(=O)O)c(=O)c2cc(F)c(N3CCOCC3)cc21	-
Cc1cc(Cl)ccc1N(CC(=O)Nc1cccc(C)c1C)S(C)(=O)=O	-
CC(C)(Oc1ccc(Cl)cc1)C(=O)N1CCN(c2ccc(F)cc2)CC1	+
Cc1ccc(-n2nc(C)c3c2OC(N)=C(C#N)C3c2cccc(Cl)c2)cc1 (configuration not stated)	-
Cc1ccc(OCCCCN2CCCC2)c(C)c1	+
CN(C)C1=C(Nc2cccc(Cl)c2)C(=O)c2ccccc2C1=O	-
CC(O)CNc1ccc([N+](=O)[O-])c(Sc2nc3ccccc3[nH]2)c1 (configuration not stated)	-
CC(C)(C)C1=C[C@@H](CO)C[C@@H](CO)C1	-
Cc1ccc(NC(=O)C2CC=CCC2C(=O)O)c(Br)c1 (configuration not stated)	-
O=c1cc(-c2ccc(Cl)cc2)[nH][nH]c1=O	-
Cc1cc(Cl)ccc1OCC(O)CN1CCN(C)CC1 (configuration not stated)	+
c1ccc(C2CCC(N3CCN(Cc4ccncc4)CC3)CC2)cc1 (configuration not stated)	+
CCOC(=O)N1CCN(C/C(C)=C/c2ccccc2)CC1	-
COc1ccc(-c2ncnn2-c2sc3c(c2C#N)CCCC3)cc1OC	-
O=C(O)C1C2C=CC(O2)C1C(=O)Nc1ccccc1F (configuration not stated)	+
SMILES	Algae TAG accum
O=C(CCC1CCCCC1)NCc1ccc2c(c1)OCO2	-
Clc1ccc(OCCCN2CCOCC2)cc1	-
Clc1ccc(N2CCN(Cc3ccsc3)CC2)cc1	+
O=C(c1ccc2c(c1)OCO2)N1CCN(Cc2ccccc2)CC1	-
CCOc1ccccc1OCCCN1CCCC(C)C1 (configuration not stated)	-
C(#CC1CC1)CN1CCOCC1	-
Cc1ccc(S(=O)(=O)c2ccccc2)cc1S(=O)(=O)N1CCCCC1	-
Cc1cccc(C(=O)Nc2ccc(C)cc2NC(=O)c2cccc(C)c2)c1	-
O=C(NCC1CCCO1)c1cc(-c2ccc3c(c2)OCO3)nc2ccccc12 (configuration not stated)	+
Brc1cccc(OCCCCN2CCCC2)c1	-
COc1ccc(CN2CCN(Cc3cccc(Cl)c3)CC2)cc1OC	-
Cc1c(NC(=O)c2c(F)c(F)c(F)c(F)c2F)c(=O)n(-c2ccccc2)n1C	+
Nn1c(SCC(=O)Nc2ccccc2F)nnc1-c1ccc(Cl)cc1Cl	-
CC(C(=O)NC1CCCCCC1)N(c1ccccc1)S(C)(=O)=O (configuration not stated)	-
